Source: the supplement of paper PMC3334620
In all, about 33,000 sequences were measured (“E-score (-0.5 to 0.5)”: median about -0.016, highest 2% from about 0.32 on). This excerpt belongs to a sample that is enriched for the highest values.

Biological target: T1, Stp1 (UniProt B3LFK1)
T1 sequence: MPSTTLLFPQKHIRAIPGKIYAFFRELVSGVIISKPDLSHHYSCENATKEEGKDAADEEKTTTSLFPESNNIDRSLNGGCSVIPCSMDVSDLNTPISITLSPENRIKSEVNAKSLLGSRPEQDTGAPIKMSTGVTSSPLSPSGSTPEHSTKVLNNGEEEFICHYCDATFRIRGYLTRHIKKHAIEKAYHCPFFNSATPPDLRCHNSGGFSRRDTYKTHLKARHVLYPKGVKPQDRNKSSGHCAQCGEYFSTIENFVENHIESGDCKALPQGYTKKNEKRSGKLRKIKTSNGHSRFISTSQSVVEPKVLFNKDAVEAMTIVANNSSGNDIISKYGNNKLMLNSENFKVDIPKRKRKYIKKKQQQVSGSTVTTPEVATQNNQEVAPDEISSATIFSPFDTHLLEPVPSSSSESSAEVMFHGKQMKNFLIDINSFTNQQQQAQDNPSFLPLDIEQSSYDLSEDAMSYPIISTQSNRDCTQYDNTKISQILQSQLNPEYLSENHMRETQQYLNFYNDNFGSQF
Test: PBM E-score (8-mer binding enrichment) (E-score (-0.5 to 0.5)); higher = stronger / more preferred TF binding
Conditions: protein concentration: 200 nM; construct: GST-full length
Outline: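 Yeast transcription factors carrying a GST tag, as full-length proteins or DNA-binding domains, were produced by PURExpress in vitro transcription/translation. About 100-200 nM protein was applied to universal all-10-mer Agilent arrays, double-stranded by primer extension on fresh or once-stripped slides. Bound protein was detected with fluorescent anti-GST, and scans were normalised with masliner. The Universal PBM Analysis Suite gave each ungapped eight-base word, pooled with its reverse complement, an E-score, a modified Wilcoxon-Mann-Whitney statistic.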

| Sequence | PBM E-score |
| --- | --- |
| CAACCTGG | -0.101 |
| ATGAGAAT | 0.146 |
| CTGCGCCC | -0.113 |
| AGCCCTGC | 0.0478 |
| CACTCGGC | 0.28 |
| AAGCGGGA | -0.095 |
| CGGCGGAA | 0.328 |
| ACCGTTTA | 0.168 |
| AGTGAATG | 0.0894 |
| GGGCGCAC | -0.0463 |
| ATGCCGAA | 0.311 |
| AGGCCGCC | -0.0139 |
| AGGTGGCG | -0.0008 |
| GGCATCCC | -0.0465 |
| GAAGGTGA | 0.0707 |
| TACTGTAA | 0.021 |
| AGACGTCT | -0.219 |
| GGCGGCGA | 0.276 |
| CCGCGCCC | 0.279 |
| CGCACCGA | 0.0478 |
| CCATGGCA | 0.0885 |
| AGGCACCC | -0.00944 |
| AGTAGTCG | -0.0173 |
| TCCGGCAA | -0.00549 |
| ACGTGCCT | 0.278 |

| Sequence | PBM E-score |
| --- | --- |
| TGGGGCAA | -0.00868 |
| GCCGCCAC | 0.0605 |
| CCCGTTGA | -0.0684 |
| GCCTCACA | 0.263 |
| GTTCAAAC | 0.323 |
| CTCTTACC | 0.201 |
| AGCGCCTA | 0.182 |
| CCGAGCCC | -0.29 |
| ACCTTTCG | -0.121 |
| GGGCTAGA | -0.142 |
| GACTAGCC | -0.194 |
| ACGTGCAG | 0.105 |
| AGAGAGCA | -0.213 |
| CGCGCGTC | 0.16 |
| AAGCCGTA | 0.398 |
| GCGGCTCC | 0.315 |
| GAAAAGAA | 0.0978 |
| ATCTACAC | 0.0776 |
| AGAGGCGC | 0.327 |
| AAAGGAGG | -0.258 |
| CCCTCAGG | -0.224 |
| AAATAAAC | 0.218 |
| CGAGGCGC | 0.456 |
| GCGCGCGC | 0.396 |
| CAGCGGCC | -0.111 |

| Sequence | PBM E-score |
| --- | --- |
| CGGCACTA | 0.446 |
| CTGGAGGC | -0.0215 |
| AAAACGCC | 0.386 |
| AGCGGCTG | 0.0689 |
| ATACCACA | 0.0264 |
| AAGCTCAT | -0.206 |
| GGGCGGAA | -0.0696 |
| CCGGCACG | 0.27 |
| CCTCCAGC | -0.217 |
| CCCCGTTC | -0.235 |
| AGCCTTGA | -0.0777 |
| AGAGGCAG | -0.125 |
| CAGCGGCA | 0.3 |
| AACGCTCT | -0.216 |
| GCCTGGTA | -0.227 |
| AACGCACA | -0.0113 |
| CCGTATCC | 0.316 |
| AATCTACC | -0.0419 |
| ATCAACCG | -0.0921 |
| AGGCCAAT | -0.152 |
| GCAAGCTA | -0.0537 |
| AGTGGGCG | 0.0679 |
| CGGCAGCC | 0.216 |
| CCACGGGG | -0.124 |
| AGTTCTAA | -0.0232 |

| Sequence | PBM E-score |
| --- | --- |
| CCGGCTAC | 0.0509 |
| GAGATAGC | -0.111 |
| GCGGCATA | 0.435 |
| GACCGTAC | -0.0763 |
| CCTGGACA | -0.187 |
| GCCTCGTA | 0.346 |
| CTTGGCAA | -0.119 |
| GCCGCGCC | 0.46 |
| GCTGGGTA | -0.175 |
| AAGTGACG | -0.00161 |
| CATCGCCA | 0.0899 |
| AGGCCGTG | 0.307 |
| AGTGCCGC | 0.477 |
| GCTTAGAC | -0.11 |
| AAAAGCTC | -0.131 |
| CGCCATAC | 0.194 |
| CCAAAGTC | -0.132 |
| ATTGCGCA | -0.0299 |
| CCTAACAC | 0.067 |
| ATGACTGA | -0.164 |
| GACGCGGA | 0.136 |
| ACCGCGTA | 0.051 |
| CGCGCGCC | 0.403 |
| AAGTCTGG | -0.218 |
| GCAGGAGA | -0.303 |

| Sequence | PBM E-score |
| --- | --- |
| ACAAGGCT | 0.198 |
| ACGGCTGA | 0.147 |
| ATCGGCTC | 0.136 |
| AAACGGTA | 0.166 |
| ACGCCGTC | 0.41 |
| CTGTGATC | -0.0819 |
| CTCGCCAA | 0.0165 |
| AGCGCCTG | -0.0292 |
| GAGGGGGC | -0.277 |
| GCGCGGCA | 0.483 |
| ATCTCACG | 0.015 |
| ATGCGCCG | 0.413 |
| AGACACGG | 0.363 |
| ACGGCTAT | 0.349 |
| GGCGCCCC | 0.284 |
| ACACGGAC | 0.217 |
| GTGGGCAA | -0.0572 |
| CCAAGGCA | 0.173 |
| GAAATTTC | -0.153 |
| AAATTTCT | -0.0455 |
| ACCGGCAG | -0.121 |
| CGATGCCC | 0.0311 |
| AGGCGGCC | 0.147 |
| AAACTGCG | -0.0893 |
| CACCGTGA | -0.114 |

| Sequence | PBM E-score |
| --- | --- |
| GATTGTCC | -0.0756 |
| ACGCCGAT | 0.23 |
| CTCCGTGC | 0.228 |
| ACGGGTGC | 0.105 |
| TGGTTACA | -0.0623 |
| AGCGTTTA | -0.127 |
| GAGGCGCA | 0.338 |
| ATCGCCGC | 0.45 |
| AAGGCAGG | -0.236 |
| ACAACAAT | 0.0375 |
| CATGCCGG | 0.186 |
| AGCGTGCG | 0.237 |
| AGACGCCG | 0.405 |
| GGTATCCA | 0.0649 |
| CGCCGTAA | 0.418 |
| ATCCGGAT | -0.0475 |
| ATGGCTTG | -0.0553 |
| ACCGCCGT | 0.449 |
| CGGTAAGA | 0.0116 |
| AGGCGACT | 0.0881 |
| ATGGCACG | 0.354 |
| CTCTGGCA | -0.203 |
| CGCGGCCG | 0.321 |
| CACGAGGA | 0.102 |
| ATACGGGC | -0.0186 |

| Sequence | PBM E-score |
| --- | --- |
| ATCGCCTG | -0.135 |
| ACTCCGCG | 0.068 |
| GCGTACAA | 0.167 |
| GCGGCACC | 0.477 |
| CAAACTAG | -0.107 |
| CCACGGAG | 0.159 |
| CTAGAAAA | -0.0127 |
| AACGGCGT | 0.448 |
| AGGACTGC | -0.256 |
| ATGAGTAC | 0.0493 |
| CAGAGCCG | 0.338 |
| ACGCCGAG | 0.0836 |
| CAGCGGGA | -0.174 |
| CAGCACGA | -0.0106 |
| CTCATCTC | 0.0521 |
| GGACTACC | -0.286 |
| TGGCACCA | 0.176 |
| TACTCTAA | 0.034 |
| CCCGCTGA | -0.297 |
| CTGGATAA | 0.0621 |
| ATCGCCGA | 0.212 |
| ACCGCAAC | -0.0924 |
